The list is not random: actives were taken first. Their share in the collection is about 11%.
FLuc inh: blocks purified firefly luciferase enzyme activity; P08659; purified P. pyralis luciferase, luminescence, biochemical; Potency, µM (highest dose often 115 µM), hits mostly inhibitors; hit rate 2.5% among 76,000; AID 1347043; also: nearly all actives have a fitted effect of over 65% in size
Target sequence (P08659 whole entry, looked up): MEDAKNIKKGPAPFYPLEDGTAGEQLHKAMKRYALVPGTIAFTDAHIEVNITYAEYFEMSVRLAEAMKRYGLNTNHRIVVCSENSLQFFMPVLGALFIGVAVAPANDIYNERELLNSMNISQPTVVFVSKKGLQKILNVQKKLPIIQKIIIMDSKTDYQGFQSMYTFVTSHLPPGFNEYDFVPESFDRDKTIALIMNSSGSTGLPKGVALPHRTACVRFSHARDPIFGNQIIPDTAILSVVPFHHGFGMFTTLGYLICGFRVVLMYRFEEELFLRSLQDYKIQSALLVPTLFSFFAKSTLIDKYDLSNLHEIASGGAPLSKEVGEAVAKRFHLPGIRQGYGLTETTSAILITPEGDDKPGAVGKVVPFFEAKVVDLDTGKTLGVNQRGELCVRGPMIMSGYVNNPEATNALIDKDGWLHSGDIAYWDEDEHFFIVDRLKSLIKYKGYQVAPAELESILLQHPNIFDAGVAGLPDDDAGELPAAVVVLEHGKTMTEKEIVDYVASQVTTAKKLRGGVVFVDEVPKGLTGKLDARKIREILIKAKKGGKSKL
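Biochemical qHTS: compound (6-point titration) added to 10uM D-luciferin plus 10uM ATP in Tris acetate pH 7.5 buffer with Mg, Tween-20 and BSA, then purified enzyme at 10nM; light output imaged.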
NPR1 antag: antagonists of human natriuretic peptide receptor Npr1; P16066; HEK293 hNpr1 GloSensor cGMP, ANP-stimulated luminescence; Potency, µM (titrated, usually from 46.3 µM), for the others: at the highest dose activity change, negative = inhibition, actives largely listed as inhibitors; hit rate 1.6% among 76,000; calls by dose curve; also: nearly all actives have a fitted effect of over 60% in size
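Compound pre-incubated 30 min at room temperature on GloSensor-loaded HEK293 cells stably carrying hNpr1 and the pGS-40F cGMP biosensor. Stimulation uses hNppA at 0.1 nM final; luminescence is taken at baseline and 20 min post-agonist.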
3T3 cytotox: NIH 3T3 cell cytotoxicity; hit rate 4.3% among 94,000; Potency, µM (doses to about 96.7 µM), for the others: at the top dose activity change, negative = cytotoxicity, actives largely listed as inhibitors; NIH 3T3 viability, CellTiter-Glo ATP luminescence, 48-72 h; also: nearly all actives have a fitted effect of over 55% in size
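Cells were seeded at 400 per well, treated with pin-transferred compound, and kept 48 or 72 hr at 37 °C before CellTiter-Glo addition and luminescence imaging of cellular ATP.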
HEK293 tox: HEK 293 cell cytotoxicity | HEK 293 viability, ATP luminescence (CellTiter-Glo), 48-72 h | Potency, µM (series often up to 115 µM), for the others: top-dose activity change, negative = cytotoxicity, usual class: inhibitors | hit rate 6.6% among 94,000 | AID 1345083; also: nearly all actives have a fitted effect of over 60% in size
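Cells seeded first (HEK 293, 250 cells/well), then compound added by pintool. Incubation ran 48 or 72 hr at 37 degree Celsius. CellTiter-Glo was added and luminescence imaged after 10 min at room temperature.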
* marks the source's active call; other numbers are inactive results; ! = not confirmed by another sample; [ ] = another dose, or the depositor's remark. Unless noted, calls follow the shape of the dose curve; as a rule, active = well fitted curve in the direction sought with a large enough effect; inconclusive = small, poorly fitted or top-dose-only effect, or another doubt; inactive = no such curve, though single readings can be large; an effect the other way counts as inactive or inconclusive. % is scaled to controls: 0 for no effect and ±100 for the full control effect; potency is read from the fitted curve at half-maximal effect.

Screening CCN(CC)Cc1cnc2c(C(=O)N3CCCC(C(N)=O)C3)cnn2c1 (stereo not drawn) returned FLuc inh inactive, NPR1 antag 6.6%, 3T3 cytotox inactive and HEK293 tox inactive.
`CCn1nccc1C(=O)N1CCCC(c2nnc(Cn3cccn3)n2C)C1` (stereo not drawn) gave FLuc inh inactive, NPR1 antag 0.6%, 3T3 cytotox 1.2% and HEK293 tox inactive.
For COCc1ccc2c(c1)c(OC(C)(C)C(=O)Nc1ccccn1)nn2Cc1cccc(OC)c1 the results were FLuc inh inactive, NPR1 antag 2.8%, 3T3 cytotox inconclusive and HEK293 tox inconclusive.
Screening COc1ccc(-c2cnc([C@@H]3COCCN3Cc3cn(C)c4ccccc34)[nH]2)cc1 returned FLuc inh inactive, NPR1 antag inconclusive, 3T3 cytotox 63.1µM* and HEK293 tox inconclusive.
`COCc1nc(-c2ccc(OC3CCN(C(=O)NCc4ccc(F)cc4)C3)cc2)no1` (stereo not drawn) gave FLuc inh inactive, NPR1 antag inconclusive, 3T3 cytotox inconclusive and HEK293 tox inconclusive.
CCCCNC(=O)C1CCN(C(=O)c2ncn3c2COC(c2ccc(OC)cc2)C3)CC1 (stereo not drawn) was read as FLuc inh inactive, NPR1 antag -0.9%, 3T3 cytotox inactive and HEK293 tox -4.8%.
For CN(C)C(=O)c1cccnc1OC1CCN(S(=O)(=O)Cc2ccccc2F)C1 (stereo not drawn) the results were FLuc inh inactive, NPR1 antag 2.5%, 3T3 cytotox inactive and HEK293 tox 1.4%.
Screening COc1ccc(C(=O)N2CCC3(C2)C(=O)N(CCc2ccccc2)c2ccccc23)cc1 (stereo not drawn) returned FLuc inh inactive, NPR1 antag inconclusive, 3T3 cytotox inconclusive and HEK293 tox 39.8µM*!.
For Cc1noc(C)c1[S+](=O)([O-])N1CCCN(c2ccc3nnc(-c4ccccc4)n3n2)CC1 the results were 3T3 cytotox -29.7% and HEK293 tox 79.4µM*.
`CCc1nc2c(c(-c3ccc(Cl)cc3)n1)CN(Cc1ccccn1)CC2` gave FLuc inh inactive, NPR1 antag 2.2%, 3T3 cytotox -19.8% and HEK293 tox 0.0%.
Screening O=C(NCc1ccc(F)cc1)c1nc2sccn2c1-c1ccc(C(F)(F)F)cc1 returned 3T3 cytotox 14.1µM* and HEK293 tox inconclusive.
`Cc1ccccc1Nc1cc2c(nc1-c1ccccc1)nc(C(=O)NCCN(C)C)n2C` gave FLuc inh inactive, NPR1 antag 1.7%[70.6 µM], 3T3 cytotox 31.6µM* and HEK293 tox 39.8µM*.
CC(C)c1nc(-c2ccc(OC3CCN(C(=O)c4ccoc4)C3)cc2)no1 (stereo not drawn) was read as 3T3 cytotox inconclusive and HEK293 tox 31.6µM*.
`CC(C)(CC1Cc2ccccc2C1)NC(=O)C1CC2(CCNCC2)CN1` (stereo not drawn) gave FLuc inh inactive, NPR1 antag -0.3%, 3T3 cytotox 31.6µM* and HEK293 tox 25.1µM*.
`C[S+](=O)([O-])N1CCC(Cn2ccc3c(N4CCOCC4)nc(-c4cncnc4)cc32)CC1` gave FLuc inh inactive, NPR1 antag -9.2%, 3T3 cytotox inconclusive and HEK293 tox -15.2%.
`COc1ccc(-c2ccc3ncc(Nc4cccc(N[S+](C)(=O)[O-])c4)n3n2)cc1OC` gave FLuc inh 39.8µM*, NPR1 antag -1.9%, 3T3 cytotox inconclusive and HEK293 tox inconclusive.
Screening Cc1nn2c(c1-c1ccnn1C(C)C)N(Cc1ccc(O)cc1)CCC2 returned FLuc inh inactive, NPR1 antag -7.0%[70.6 µM], 3T3 cytotox inconclusive and HEK293 tox inconclusive.
Screening COc1cccc(CN2CC(Oc3ccccc3C(=O)NC3CC3)C2)c1 returned FLuc inh inactive, NPR1 antag 1.1%, 3T3 cytotox -24.7% and HEK293 tox inconclusive.
`O=C(c1ccccc1)N1CCC2(CC1)N=C(c1cccc(Br)c1)NO2` gave FLuc inh inactive, NPR1 antag -10.7%, 3T3 cytotox inconclusive and HEK293 tox inconclusive.
For CN(Cc1ccsc1)c1cc(C2CC(O)C2)ncn1 (stereo not drawn) the results were FLuc inh inactive, NPR1 antag -5.8%, 3T3 cytotox -12.8% and HEK293 tox -18.2%.
For CC(=O)Nc1cccc(-c2ccnc(-c3nnc(C)n3Cc3ccccc3)c2)c1 the results were FLuc inh 50.1µM*, NPR1 antag -18.4%[70.6 µM], 3T3 cytotox inconclusive and HEK293 tox inconclusive.
`CC1(C(=O)NCc2ccccc2)CN(Cc2ccccc2)Cc2ccc(N3CCOCC3)nc21` (stereo not drawn) gave FLuc inh inactive, NPR1 antag -19.1%, 3T3 cytotox inconclusive and HEK293 tox 50.1µM*.
`COc1ncccc1-c1cc(-c2ccncc2)c2cncn2c1` gave FLuc inh inactive, NPR1 antag 2.3%[70.6 µM], 3T3 cytotox 28.2µM* and HEK293 tox inconclusive.
Cc1ccc(C2c3cc(OCc4nc(C(=O)N5CCCC5)co4)ccc3CCN2C(=O)C2CC2)cc1 (stereo not drawn) was read as FLuc inh inactive, NPR1 antag -2.0%, 3T3 cytotox inconclusive and HEK293 tox 39.8µM*.
`CCN(CC)C(=O)C1CCCCC(=O)N1C` (stereo not drawn) gave FLuc inh inactive, NPR1 antag 9.6%, 3T3 cytotox -7.6% and HEK293 tox -0.2%.
For COc1ccc2nc(C[C@@H]3C[C@@H](C(C)C)[C@H](CN(Cc4ccccc4F)Cc4ccccc4F)C=C3C)[nH]c2c1 the results were FLuc inh inactive, NPR1 antag 0.8%, 3T3 cytotox 14.1µM* and HEK293 tox inconclusive.
`O=C(NCCCc1ccccc1)c1n[nH]c2c1CN(C(=O)c1ccc(F)cc1F)CC2` gave FLuc inh inactive, NPR1 antag 2.3%, 3T3 cytotox inconclusive and HEK293 tox 79.4µM*.
Screening O=C(NCCc1ccc(F)cc1)C1CN(C2CCCC2)C(=O)N1 (stereo not drawn) returned 3T3 cytotox inactive and HEK293 tox inactive.
Screening Cc1noc2c(-c3cccnc3NC(C)C)cc(-c3ccccc3)nc12 returned FLuc inh inactive, NPR1 antag -8.2%[70.6 µM], 3T3 cytotox inconclusive and HEK293 tox inconclusive.
Screening COc1cccc(CC(=O)N2CCN(C(=O)c3nnn4c3COC(c3ccccc3)C4)CC2)c1 (stereo not drawn) returned FLuc inh inactive, NPR1 antag -13.7%, 3T3 cytotox -2.4% and HEK293 tox -8.0%.
`CCN1c2cc(C(=O)Nc3ccc(Br)cc3)ccc2C(=O)N2CCCC21` (stereo not drawn) gave FLuc inh inactive, NPR1 antag -2.2%, 3T3 cytotox inactive and HEK293 tox 39.8%.
COc1ccc2[nH]c3c(c2c1)CCNC31CCN(C(=O)c2ccc(C)s2)CC1 was read as FLuc inh inactive, NPR1 antag 2.5%, 3T3 cytotox inconclusive and HEK293 tox 11.2µM*.
`Fc1ccccc1-c1cc2c(cn1)CN(Cc1cccnc1)CCN2` gave FLuc inh 31.6µM*, NPR1 antag -8.9%[70.6 µM], 3T3 cytotox -21.8%[138 µM] and HEK293 tox inconclusive.

Bioassay records deposited in PubChem by National Center for Advancing Translational Sciences (NCATS).
